For 95 compounds, AC50 and activity, negative = inhibition results are on record in PubChem BioAssay AID1851 (National Center for Advancing Translational Sciences (NCATS), 2009).

About 4,000 (25%) of roughly 16,000 compounds were called active. Roughly 26% stayed inconclusive and do not appear here. A selection follows. Unmarked numbers belong to inactive results. The call rests on the fitted dose curve; in most records, active means well fitted curve in the direction sought with a large enough effect; inconclusive means small, poorly fitted or top-dose-only effect, or effect the other way; inactive means no such curve, though single readings can be large or run the other way.

As a reminder, the AC50 is the concentration giving half of the maximal activity seen.
On the % scale 0 is the no-effect control and ±100 the full control effect.

The target in the assay is Cytochrome P450 2C9 (Homo sapiens) (UniProt P11712). The experiment in a line: Cytochrome panel assay with activity outcomes. To be noted: recombinant CYP, pro-luciferin dealkylation, luminescence, p450-cyp2c9; series mostly up to 57.1 µM.
Cytochrome P450 2C9 (Homo sapiens), sequence (P11712 whole entry, looked up): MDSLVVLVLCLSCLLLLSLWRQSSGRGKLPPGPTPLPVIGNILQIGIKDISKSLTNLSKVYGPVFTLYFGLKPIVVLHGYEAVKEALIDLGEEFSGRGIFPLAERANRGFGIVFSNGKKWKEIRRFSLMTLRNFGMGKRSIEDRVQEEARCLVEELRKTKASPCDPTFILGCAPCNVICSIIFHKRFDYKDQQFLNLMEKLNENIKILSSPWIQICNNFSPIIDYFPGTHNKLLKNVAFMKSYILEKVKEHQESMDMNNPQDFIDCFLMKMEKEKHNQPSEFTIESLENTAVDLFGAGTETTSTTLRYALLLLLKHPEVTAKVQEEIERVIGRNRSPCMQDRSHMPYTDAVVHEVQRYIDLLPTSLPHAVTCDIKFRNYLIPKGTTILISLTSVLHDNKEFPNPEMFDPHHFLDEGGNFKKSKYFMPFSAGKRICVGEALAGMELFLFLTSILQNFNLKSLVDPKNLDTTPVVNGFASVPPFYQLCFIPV
As to `COc1ccc(Oc2ncc3ncc(=O)n(Cc4cccs4)c3n2)cc1`, the AC50 is 15.8 µM (active).

On to `CCN(CC)CCNC(=O)c1cc(Br)c(N)cc1OC`, for which the AC50 entry is “inactive”.

For `O=c1[nH]c(SCc2ccccc2[N+](=O)[O-])nc2nc[nH]c12`, the activity, negative = inhibition is 11.4% [at 11.4 µM].

Turning to `CCCN1C2=NCCCN2c2ccccc21`, the AC50 entry was “inactive”.

As to `CN1CCc2c(sc3c2c(=O)n(-c2ccccc2)c2nncn32)C1`, the AC50 result is “inactive”.

As to `Cc1cccc(OCCSCc2nc3ccccc3[nH]2)c1`, the AC50 is 5.01 µM (active).

Take `CN(Cc1ccco1)C(=O)C1CCC(=O)N1Cc1ccc(F)cc1` (stereo not given): the AC50 entry is “inactive”.

With `Cc1ccc(NC(=O)CCC(=O)NNS(=O)(=O)c2ccccc2)c(C)c1`, the AC50 entry is “inactive”.

On to `COc1cccc(=O)c2c(C)n(-c3cc(C)cc(C)c3)c(C)c12`, for which the half-maximal activity concentration (AC50) was 3.98 µM (active).

`c1ccc(CSc2nnc3c4ccccc4c4ccccc4c3n2)cc1`: the activity, negative = inhibition was -1.66% [at 11.4 µM].

In the case of `CC(=O)Nc1ccc(S(=O)(=O)NC(CC(=O)NCCCN2CCOCC2)C(C)C)cc1` (stereo not given), the AC50 result was “inactive”.

`COCC(=O)N1CCC2(CC1)CN(C(=O)Nc1cccc(F)c1)C2`: the AC50 entry is “inactive”.

`Cc1ccc(NC(=O)NCCCc2ccccc2)cc1`: the AC50 was 11.2 µM (active).

Turning to `CCN1C(=O)[C@H]2[C@H]3[C@H](O)[C@H](O)C/C(=N/OC[C@@H](O)COCc4ccco4)[C@H]3CC[C@@H]2C1=O`, the activity, negative = inhibition is 1.57% [at 11.4 µM].

In the case of `CCNc1ncc2nc(-c3ccc(F)cc3)c(=O)n(C[C@H]3CCCO3)c2n1`, the AC50 entry is “inactive”.

On to `C#CCCCO/N=C1/C[C@@H](O)[C@@H](O)[C@@H]2[C@@H]3C(=O)N(CC)C(=O)[C@H]3CC[C@H]12`, for which the activity, negative = inhibition is 3.17% [at 11.4 µM].

With `COc1ccc(/C(O)=C2/C(=O)C(=O)N(CCCC(=O)O)C2c2ccc(OC)cc2)cc1` (stereo not given), the AC50 entry was “inactive”.

Take `Cc1ccc(-c2nc3ncccn3c2NC(=O)C2CC2)cc1`: the AC50 result is “inactive”.

In the case of `FC(F)(F)c1ccccc1-c1ccc2ncnc(NC3CC3)c2c1`, the activity, negative = inhibition is -6.68% [at 2.29 µM].

In the case of `CN(C)[C@H]1C(=O)C(C(=O)NCN2CCCC2)=C(O)[C@]2(O)C(=O)C3=C(O)c4c(O)cccc4[C@](C)(O)[C@H]3C[C@H]12`, the activity, negative = inhibition was -10.5% [at 11.4 µM].

Turning to `COc1cccc(-c2nc(NCc3cccs3)c3ccccc3n2)c1`, the activity, negative = inhibition was -29.3% [at 2.29 µM].

In the case of `O=c1c(-c2ccc(Cl)cc2)nc2cncnc2n1Cc1ccccc1Cl`, the AC50 entry was “inactive”.

Turning to `Cn1c(/C=N/NC(=O)c2ccccc2Br)nc2ccccc21`, the AC50 is 2 µM (active).

As to `CCn1cc(C(=O)O)c(=O)c2cc(F)c(N3CCN[C@@H](C)C3)c(F)c21`, the AC50 entry was “inactive”.

Take `O=C1NC(=O)[C@@](Cc2ccccc2)(c2cccnc2)N1`: the activity, negative = inhibition was -6.71% [at 11.4 µM].

Turning to `Cc1cc(NC(=O)NC(=O)c2ccc(F)cc2F)n[nH]1`, the AC50 entry was “inactive”.

For the compound `CSc1nc(Oc2ccc(=O)[nH]n2)nc(N(C)C)n1`, the AC50 entry was “inactive”.

Take `Cc1ccc(C(C(=O)NCc2ccco2)N(C(=O)CNC(=O)c2cccs2)c2ccc(C)cc2C)cc1` (stereo not given): the AC50 was 0.447 µM (active).

`O=C(Nc1ccn(Cc2ccccc2F)n1)c1ccc(COc2cc(Cl)ccc2Cl)o1`: the AC50 is 0.447 µM (active).

Take `O=C1CC(NCCC2=CCCCC2)C(=O)N1c1cccc(Cl)c1Cl` (stereo not given): the AC50 is 14.1 µM (active).

With `CN(C)c1ncc2nc(-c3ccc(F)cc3)c(=O)n(CCC#N)c2n1`, the AC50 entry is “inactive”.

In the case of `O=C1CC[C@H](NC(=O)c2ccccc2)C(=O)N1`, the activity, negative = inhibition is 5.14% [at 11.4 µM].

On to `c1ccc2c(CSCCc3ccncc3)cccc2c1`, for which the AC50 is 0.0631 µM (active).

On to `COc1ccc(C2C(C#N)=C(N)N(Nc3ccccc3)C3=C2C(=O)CC(C)(C)C3)cc1C` (stereo not given), for which the AC50 was 1.58 µM (active).

Regarding `COc1cc2nc(N3CCN(C(=O)[C@@H]4CCCO4)CC3)nc(N)c2cc1OC`, the AC50 entry is “inactive”.

As for `O=C(Nc1ccc([N+](=O)[O-])cc1Cl)c1cc(Cl)ccc1O`, the AC50 was 0.631 µM (active).

Take `COCCn1c(=O)c(-c2cc(F)cc(F)c2)nc2cnc(N(C)C)nc21`: the AC50 entry is “inactive”.

As to `Cc1c(C(=O)NCCC2=CCCCC2)cccc1[N+](=O)[O-]`, the AC50 entry was “inactive”.

Turning to `O=c1c(-c2cccc(Cl)c2)nc2cncnc2n1C1CC1`, the AC50 result was “inactive”.

In the case of `Cc1cc2cc3c(cc2nc1SCC(=O)Nc1c(C)cccc1C)CCC3`, the AC50 was 4.47 µM (active).

In the case of `NC(=O)OC[C@H](O)COc1ccc(Cl)cc1`, the AC50 entry is “inactive”.

In the case of `CCc1nnc(NC(=O)CCC(=O)NCc2ccccc2OC)s1`, the AC50 entry is “inactive”.

For `CC(C)c1ccc(OCc2ccc(C(=O)N3CCN(c4ccccn4)CC3)cc2)cc1`, the AC50 is 3.16 µM (active).

As for `Cc1ccc(NC(=O)c2ccc(CSc3nnc(-c4ccncc4)n3C)cc2)cc1`, the AC50 result is “inactive”.

Regarding `Fc1cccc(F)c1C(Nc1nncs1)Nc1nncs1`, the activity, negative = inhibition was -6.71% [at 11.4 µM].

As for `CCSc1nnc(NC(=O)Cc2ccccc2OC)s1`, the AC50 result is “inactive”.

`CCC1(C)Cc2c(sc3nnn(CC(=O)Nc4ccc(C)cc4)c(=O)c23)CO1` (stereo not given): the AC50 was 11.2 µM (active).

`CCOC(=O)c1c(NC(=O)CSc2nnnn2C)sc(C)c1C`: the AC50 is 22.4 µM (active).

Regarding `O=C(c1cc(C(F)(F)F)cc(C(F)(F)F)c1)N1CCC2(CCCN(c3ncccn3)C2)CC1`, the AC50 result was “inactive”.

For the compound `CN(C)c1ncc2nc(-c3ccc(F)cc3)c(=O)n(Cc3cccs3)c2n1`, the AC50 entry is “inactive”.

Consider `CN(C)c1ccc(/C=C2/C(=O)N(c3ccc([N+](=O)[O-])cc3)N=C2N2CCOCC2)cc1`, for which the AC50 result was “inactive”.

On to `COC(=O)c1sccc1NC(=O)CSc1ccccc1NS(=O)(=O)c1ccc(Cl)cc1`, for which the AC50 was 1.78 µM (active).

On to `COC(=O)c1ccc(CSc2nc3cc(Cl)ccc3s2)o1`, for which the AC50 is 3.55 µM (active).

For `CCNc1ncc2nc(-c3ccc(F)cc3)c(=O)n(CCC#N)c2n1`, the AC50 result is “inactive”.

Consider `NCCOB(c1ccccc1)c1ccccc1`, for which the AC50 result was “inactive”.

`CO[C@@H](C(C)C)[C@@H](C)[C@@H]1OC(=O)C[C@@H]1O`: the activity, negative = inhibition was -15.2% [at 11.4 µM].

For `O=C(Nc1cccc(Cl)c1)Nn1cnnc1`, the activity, negative = inhibition is 8% [at 11.4 µM].

For `C=CCSC1=Nc2sccc2C2=NC(=O)CN12`, the AC50 entry is “inactive”.

Turning to `COc1cc(OC)cc(C(=O)Nn2cc(C(=O)N3CCN(C)CC3)c3ccccc3c2=O)c1`, the AC50 was 11.2 µM (active).

As for `CC(C)(C)n1nc2c(c1NC(=O)c1ccc(S(=O)(=O)N3CCCCC3)cc1)CS(=O)C2` (stereo not given), the AC50 result was “inactive”.

Take `CC(Sc1nc(-c2ccccc2)cc(C(F)(F)F)n1)C(=O)N1CCCCC1` (stereo not given): the AC50 was 8.91 µM (active).

Take `Cc1cnc(CNc2ncncc2-c2ccc3c(c2)OCO3)cn1`: the activity, negative = inhibition is 15.7% [at 2.29 µM].

For the compound `O=C(O)[C@@H]1[C@@H]2C[C@H]3c4[nH]c5ccccc5c4CCN3C[C@@H]2CC[C@@H]1O`, the AC50 entry is “inactive”.

As for `CN(C)c1ncc2nc(-c3cccc(C#N)c3)c(=O)n(C[C@H]3CCCO3)c2n1`, the AC50 result is “inactive”.

Regarding `Cc1onc(C(=O)/C=C/N(C)C)c1C(=O)Nc1nccs1`, the AC50 result is “inactive”.

Regarding `C/C(=N\NC(=S)Nc1ccc(F)cc1)C1CC1`, the AC50 result is “inactive”.

In the case of `O=C(Nc1ccccc1C(=O)NCC1CCCO1)c1ccc(Cl)cc1Cl` (stereo not given), the half-maximal activity concentration (AC50) was 10 µM (active).

As to `CCOc1ccc(OCC)c(-c2c(=O)n(OCc3ccc(C(C)(C)C)cc3)c3ccccc3[n+]2[O-])c1`, the AC50 was 6.31 µM (active).

Turning to `O=C1CN=C(Nc2ccccc2)N1Cc1cccs1`, the AC50 was 17.8 µM (active).

For `CN(C)Cc1ccccc1-c1cc(-n2ccnc2)ncn1`, the activity, negative = inhibition is -14.3% [at 2.29 µM].

With `Cc1onc(-c2ccccc2Cl)c1C(=O)NCC(=O)O`, the AC50 entry was “inactive”.

As for `CCCCOc1ccc(C(=O)CCN2CCCCC2)cc1`, the AC50 was 2.51 µM (active).

Consider `Cn1cnc([N+](=O)[O-])c1Sc1nc(N)nc2c1ncn2Cc1ccccc1`, for which the activity, negative = inhibition was 4.6% [at 11.4 µM].

As to `Cc1cc(C)c(C(N)=O)c(NC(=O)Nc2ccccc2)n1`, the AC50 entry is “inactive”.

`CCCC/C=C/C(NC(=O)c1ccc(-c2ccccc2)cc1)c1ccccc1` (stereo not given): the AC50 result was “inactive”.

With `O=C1CC(c2cccc(F)c2)SC(N(c2ccccc2)c2ccccc2)=N1` (stereo not given), the AC50 is 10 µM (active).

`CC(C)NC(=O)N1CCC2(CC1)CCN(C(=O)c1cccc(F)c1)CC2`: the AC50 entry was “inactive”.

With `Cc1cnc(CNc2cc(-c3cccnc3)ncn2)cn1`, the activity, negative = inhibition was 6.31% [at 2.29 µM].

Regarding `CC(=O)NCCNc1nc(-c2ccc(N(C)C)cc2)nc2ccccc12`, the activity, negative = inhibition was -16.1% [at 2.29 µM].

For the compound `O=C(c1cc(C(F)(F)F)cc(C(F)(F)F)c1)N1CCC[C@@]2(CCN(c3ccncc3)C2)C1`, the AC50 entry is “inactive”.

For `Cc1ccc(C)c(Cn2c(C(=O)OC(C)C)cc3c2ccn3C)c1`, the AC50 was 8.91 µM (active).

As to `CCOC(=O)C1=C(C)NC2=C(C(=O)C(C(=O)OCC)C(c3ccc(OC)cc3)C2)C1c1ccccn1` (stereo not given), the AC50 is 8.91 µM (active).

As to `Cc1cccc(CNc2ncncc2-c2ccc(C(=O)N(C)C)cc2)c1`, the activity, negative = inhibition was 2.16% [at 2.29 µM].

With `O=C(COC(=O)c1ccccc1Nc1cccc(C(F)(F)F)c1)NCc1ccco1`, the AC50 is 3.16 µM (active).

For `CC(=O)c1cc(C)ccc1OC(=O)CCN1C(=O)C2C3c4ccccc4C(c4ccccc43)C2C1=O` (stereo not given), the AC50 result was “inactive”.

With `Cc1ccc(C)c(Cn2cnc3c(cnn3C(C)(C)C)c2=O)c1`, the AC50 was 8.91 µM (active).

Regarding `Cn1c(=O)c(-c2cc(F)cc(F)c2)nc2cncnc21`, the AC50 result was “inactive”.

For `C=C1C(=O)O[C@@H]2[C@@H]1CC/C(C)=C\CC[C@@]1(C)O[C@H]21`, the AC50 result is “inactive”.

On to `CCOC(=O)NNC1CC(=O)N(c2ccc(OC)cc2)C1=O` (stereo not given), for which the AC50 result was “inactive”.

With `Cc1ccc(-n2c(O)c(/C=N/n3cnnc3)c3ccccc3c2=O)cc1`, the AC50 was 0.794 µM (active).

In the case of `Cc1ccc(C(=O)N2CCN(c3ccc(C(F)(F)F)cn3)CC2)cc1`, the AC50 was 15.8 µM (active).

In the case of `Cc1c(Br)c([N+](=O)[O-])nn1C(C)C(=O)Nc1nccs1` (stereo not given), the AC50 was 3.55 µM (active).

Consider `CCC(=O)O[C@@]1(C(=O)SCF)[C@@H](C)C[C@H]2[C@@H]3C[C@@H](F)C4=CC(=O)C=C[C@@]4(C)[C@]3(F)[C@@H](O)C[C@]21C`, for which the AC50 result is “inactive”.

With `COc1ccccc1CNc1cc(-c2ccccc2C)ncn1`, the activity, negative = inhibition is -15.1% [at 2.29 µM].

Regarding `CCOC(=O)CCN1C(=O)[C@H]2[C@H]3[C@H](O)[C@H](O)C/C(=N/OC[C@@H](O)COCc4ccco4)[C@H]3CC[C@@H]2C1=O`, the activity, negative = inhibition was 10.4% [at 11.4 µM].
